Screening data: PubChem, National Center for Advancing Translational Sciences (NCATS)
The sample as a whole holds a higher share of hits than the screen did.
Methyltransferases: Primary Screen for Target Class Profiling of Small Molecule Inhibitors of Methyltransferases. AID 1745853, 2022. calls only at 40 µM. purified enzyme, MTase-Glo SAH luminescence; active compounds read low. 25,000 tested, 3.9% active; call rule not given here
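Each enzyme was assayed with SAM and its substrate. SAH formation detected by MTase-Glo luminescence; single-point 40 uM screen[…].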
* = called active by the depositor; i = inactive; + = active, no number; ! = not active in a repeat. On the % scale 0 is the no-effect control and ±100 the full control effect.

SMILES	Methyltransferases
CC(C)CCNC(=O)C1(C)Cn2c(ccc2-c2ccco2)C(=O)N1Cc1ccc2c(c1)OCO2 (configuration not stated)	i
Cc1ccc(NC(=O)Cn2nc3n(C)c(=O)c4ccc(C(=O)NCC(C)C)cc4n3c2=O)cc1	i
CCOC(=O)c1ccc(N2C(=O)CSc3c(c4ccccc4n3C)C2C(=O)NCCC(C)C)cc1 (configuration not stated)	i
C=C(CO)C(=O)O[C@H]1C[C@@]23O[C@@H]2CC/C(=C/[C@H]2OC(=O)C(=C)[C@H]12)CO[C@H]3O	i
COc1cccc(NC(=O)Cn2c(=O)oc3cc(S(=O)(=O)N4CCCCC4C)ccc32)c1 (configuration not stated)	+
Cc1nc(Nc2n[nH]c3c2CN(C(=O)N[C@H](CN(C)C)c2ccccc2)C3(C)C)c2sccc2n1	+
CCc1ccccc1NC(=O)N1CCn2c(C)ccc2C1CC (configuration not stated)	i
COC(=O)COc1ccc2c(-c3ccccc3)cc(=O)oc2c1C	i
CCCn1c(=O)c2cc(F)ccc2n2c(SCC(=O)Nc3cccc(OC)c3)nnc12	i
COc1cc2nc(N3CCCN(C)CC3)nc(NC3CCN(Cc4ccccc4)CC3)c2cc1OC	+
COC(=O)c1cc2n(n1)CC(C)(C(=O)NC1CCCCCC1)N(c1cccc(Cl)c1)C2=O (configuration not stated)	i
CSc1ccc(CCNC(=O)Cn2ccc3cc(S(=O)(=O)N4CCCC4)ccc32)cc1	i
Cc1ccccc1Cn1nc2n(CC(C)C)c(=O)c3ccc(C(=O)NCC(C)C)cc3n2c1=O	i
Cn1c(=O)c2ccc(C(=O)NC3CCCCC3)cc2n2c(=O)n(CC(=O)c3cccc(Cl)c3)nc12	i
Cc1ccc(N2C(=O)c3cc(-c4cccs4)nn3CC2(C)C(=O)NC2CCCCC2)c(C)c1 (configuration not stated)	i
CCCN1C(=O)c2nc3ccccc3n2CC1(C)C(=O)NC1CCCC(C)C1C (configuration not stated)	i
COc1ccc(-c2nc(-c3ccc(S(=O)(=O)N4CCCCC4)cc3)no2)cc1	i
Cc1ccccc1CCN1C(=O)c2cc3ccccc3n2CC1(C)C(=O)NCCC(C)C (configuration not stated)	i
CCCN1CCN(C(=O)c2cc3n(n2)CC(C)(C(=O)NC2CCCC2)N(C)C3=O)CC1 (configuration not stated)	i
CC(C)[C@@H]1C[C@@H]2C[C@@H](Nc3ccccn3)C[C@]2(c2ccccc2)CO1	i
C=CC(=O)Nc1cccc(Nc2nc(Nc3ccc(N4CCN(C(C)=O)CC4)cc3OC)ncc2C(F)(F)F)c1	i
Cc1ccc(Cn2c(=O)c3ccccc3n3c(=O)n(CC(=O)Nc4ccc(C)cc4Cl)nc23)cc1	i
O=c1c2ccccc2n2c(-c3ccc(Cl)cc3)nnc2n1Cc1ccc(F)cc1	i
CCCCN1C(=O)c2cc(C(=O)NCc3ccc(CC)cc3)nn2CC1(C)C(=O)NC1CCCC1 (configuration not stated)	i
COc1cccc(NS(=O)(=O)c2cc3[nH]c(=O)[nH]c3cc2C)c1	i
SMILES	Methyltransferases
CC1=CC(=O)CC(C)(C)C1CCC(C)OC1OC(COC(=O)c2cc(O)c(O)c(O)c2)C(O)C(O)C1O (configuration not stated)	+
CC(=O)OC/C(=C/C(=O)O)CC[C@@H]1C(C)=CC(=O)[C@@H]2C(C)(C)CCC[C@@]12C	+
CC1OC(OC2C(O)COC(O[C@@H]3[C@@H](O)[C@@H](O)[C@H](OC4C(OC(=O)[C@]56CCC(C)(C)CC5C5=CCC7[C@@]8(C)C[C@H](O)[C@H](OC9OC(CO)C(O)C(O)C9O)[C@@](C)(CO)C8[C@H](O)C[C@@]7(C)[C@]5(C)CC6)OCC(O)C4O)O[C@H]3C)C2O)C(O)C(O)C1O (some centres not stated)	i
O=c1c2ccccc2n2c(=O)n(Cc3ccc(Cl)cc3)nc2n1Cc1ccccc1	i
COC(=O)CCSC/C=C(\C)CCn1cc(CCc2ccc(-c3ccccc3)cc2)nn1	+!
O=c1c(O)c(-c2ccc(O)c(O)c2)oc2cc(O)cc(O)c12	+!
CC1CCC2(C(=O)OC3OC(CO)C(O)C(O)C3O)CCC3(C)C(=CCC4C5(C)CC(O)C(O)C(C)(C(=O)O)C5CCC43C)C2C1(C)O (configuration not stated)	i
COc1ccc(NC(=O)Cn2nc3n(Cc4ccc(F)cc4)c(=O)c4ccccc4n3c2=O)cc1OC	i
COC(=O)c1cc2n(n1)CC(C)(C(=O)NC1CCCCCC1)N(c1ccc(Cl)cc1)C2=O (configuration not stated)	i
Clc1ccc(C(Cn2ccnc2)OCc2c(Cl)cccc2Cl)c(Cl)c1 (configuration not stated)	+
COc1ccc2cc3n(c2c1)CC(C)(C(=O)NC1CCCC1)N(CCC(C)C)C3=O (configuration not stated)	i
O=C(NCCC1CCN(S(=O)(=O)c2ccccc2)CC1)NCc1ccco1	i
CC(C)Cn1c(=O)c2ccccc2n2c(=O)n(CC(=O)Nc3ccccc3F)nc12	i
C=CC(=O)Nc1ccc(CN2C(=O)N(c3cc(OC)cc(OC)c3)Cc3cnc(Nc4ccc(N5CCN(C)CC5)cc4)nc32)cc1	+
O=C(c1ccc(OCCCc2cnc[nH]2)cc1)C1CC1	i
COc1ccccc1CN1C(=O)c2cc(-c3cccs3)nn2CC1(C)C(=O)NC1CCCCC1 (configuration not stated)	i
